In this assay the target is Histone deacetylase 9 (Homo sapiens) (UniProt Q9UKV0). The assay can be described thus: inhibitors of recombinant human HDAC9 – biochemical, selectivity assay for E-cadherin restoration project, profiling panel (AID 651909).

This note sets out measurements from PubChem BioAssay AID651909 (Vanderbilt Specialized Chemistry Center, 2012).

Activity calls are given as the source filed them. The rule behind the calls is not given here.

Histone deacetylase 9 (Homo sapiens), sequence (Q9UKV0 whole entry, looked up): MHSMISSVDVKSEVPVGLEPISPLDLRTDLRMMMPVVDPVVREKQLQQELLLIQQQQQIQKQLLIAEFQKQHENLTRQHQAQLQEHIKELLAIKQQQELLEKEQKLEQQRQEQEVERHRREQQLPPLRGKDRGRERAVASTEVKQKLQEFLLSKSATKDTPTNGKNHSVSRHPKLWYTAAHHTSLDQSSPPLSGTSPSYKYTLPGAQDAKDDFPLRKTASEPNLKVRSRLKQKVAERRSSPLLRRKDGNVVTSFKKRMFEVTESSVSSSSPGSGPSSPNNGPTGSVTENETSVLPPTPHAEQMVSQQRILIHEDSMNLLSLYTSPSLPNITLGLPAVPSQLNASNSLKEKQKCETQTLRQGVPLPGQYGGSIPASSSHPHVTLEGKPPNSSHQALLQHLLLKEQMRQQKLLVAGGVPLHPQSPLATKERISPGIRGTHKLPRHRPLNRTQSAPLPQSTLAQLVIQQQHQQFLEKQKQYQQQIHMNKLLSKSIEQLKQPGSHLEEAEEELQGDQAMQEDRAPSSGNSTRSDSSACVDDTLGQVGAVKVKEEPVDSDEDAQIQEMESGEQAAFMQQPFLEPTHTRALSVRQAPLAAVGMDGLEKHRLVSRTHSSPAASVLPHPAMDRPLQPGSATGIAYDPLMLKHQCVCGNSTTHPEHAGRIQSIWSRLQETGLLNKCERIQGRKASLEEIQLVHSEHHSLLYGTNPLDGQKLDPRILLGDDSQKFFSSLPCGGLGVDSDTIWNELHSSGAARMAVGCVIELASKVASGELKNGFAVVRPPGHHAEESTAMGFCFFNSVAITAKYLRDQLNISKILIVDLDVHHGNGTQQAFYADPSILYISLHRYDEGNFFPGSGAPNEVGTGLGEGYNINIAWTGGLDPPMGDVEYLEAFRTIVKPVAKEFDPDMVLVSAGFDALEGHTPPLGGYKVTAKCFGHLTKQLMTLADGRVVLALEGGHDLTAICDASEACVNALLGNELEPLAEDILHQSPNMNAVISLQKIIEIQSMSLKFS

With `O=C(NCCCNC(=O)c1ccc[nH]c1=O)c1cc(-c2ccccc2)on1`, the outcome was inactive.
